Results taken from PubChem BioAssay (EPA / NIEHS).
Several values for one entry are separate records, joined by “and”; a condition that tells them apart may be missing. Identical values can stand only once. Activity calls are given as the source filed them. How the source made its calls: active means hit-call score of the fitted dose curve at least 0.9, where 1 is the maximum; inconclusive means response in the unintended direction; inactive means score below 0.9.

tested on: SERPINA7 (gene 6906); test: CCTE_GLTED_hTBG: CCTE's human Thyroxine-binding Globulin (TBG) Inhibition Assay, Great Lakes Toxicology and Ecology Division (GLTED) Lab (AID 2284343);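 further: active chemicals lower fluorescence versus DMSO baseline by displacing probe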
Protocol: CCTE_GLTED_hTBG is a cell-free, single-readout assay designed to test the chemicals' ability to displace T4 from the human thyroxine-binding globulin (TBG) protein. TBG is incubated in presence of test chemical for 2 hours during which disrupting chemicals displace ANSA from the TBG protein. Results read fluorescence at 380 excitation and 475 emission.CCTE_GLTED_hTBG is the assay component measured from the CCTE_GLTED_hTBG assay. It is designed to make measurements of fluorescent polarization, using a form of binding reporter, as detected with Fluorescence signals by Fluorescence technology.Data from the assay component CCTE_GLTED_hTBG was analyzed at the assay endpoint CCTE_GLTED_hTBG in the positive analysis fitting direction relative to DMSO as the negative control and baseline of activity. Using a type of binding reporter, loss-of-signal activity can be used to understand a chemical's ability to displace T4 from thyroxine-binding globulin. To generalize the intended target to other relatable targets, this assay endpoint is annotated to the 'transporter' intended target family, where the subfamily is 'hormone carrier protein'.
Human transthyretin (TTR) assay, developed at Great Lakes Toxicology and Ecology Division (GLTED) within the EPA's Center for Computational Toxicology and Exposure (CCTE), is designed to test the chemicals' ability to displace T4 from the TTR protein. TTR (0.5uM) is incubated in presence of test chemical for 2 hours during which disrupting chemicals displace ANSA from the TTR protein. Results read fluorescence at 380 excitation and 475 emission.

Row | Compound | AC50 | outcome
1 | C[C@H]1CCCC(=O)CCC/C=C/c2cc(O)cc(O)c2C(=O)O1 | 50 µM (active) | –
2 | O=C(Cc1ccccc1)c1ccccc1 | 10 µM (active) | –
3 | CCCCCCCCc1ccc(O)cc1 | 36 µM (active) | –
4 | O=[N+]([O-])c1ccc(O)c([N+](=O)[O-])c1 | 21.9 µM (active) | –
5 | CCC(C)(C)c1ccc(O)c(C(C)(C)CC)c1 | 13.3 µM (active) | –
6 | COP(=O)(OC)O/C(=C\Cl)c1cc(Cl)c(Cl)cc1Cl | 10.1 µM (active) | –
7 | CCOP(=S)(OCC)Oc1nc(Cl)c(Cl)cc1Cl | 18.6 µM (active) | –
8 | CC(C)(C)CC(C)(C)c1ccc(O)cc1 | 5.79 µM (active) | –
9 | CC(C)(c1ccccc1)c1ccc(O)c(C(C)(C)c2ccccc2)c1 | 7.35 µM (active) | –
10 | O=C(O)C(F)(F)C(F)(F)C(F)(F)C(F)(F)C(F)(F)C(F)(F)C(F)(F)C(F)(F)C(F)(F)C(F)(F)F | 2.7 µM (active) and 47.2 µM (active) | –
11 | COc1cc(-c2ccc(N)c(OC)c2)ccc1N | 19.3 µM (active) and 32.2 µM (active) | –
12 | ClC1(Cl)C2(Cl)C3(Cl)C4(Cl)C(Cl)(Cl)C5(Cl)C3(Cl)C1(Cl)C5(Cl)C24Cl (stereo not drawn) | – | inactive
13 | Oc1ccc(-c2ccccc2)cc1 | 31.2 µM (active) | –
14 | CC1(C)CCC(Cc2ccc(Cl)cc2)C1(O)Cn1cncn1 (stereo not drawn) | 30.1 µM (active) | –
15 | O=C1C(Cl)=C(Cl)C(=O)c2ccccc21 | 43.7 µM (active) | –
16 | O=C1C2(Cl)C3(Cl)C4(Cl)C(Cl)(Cl)C5(Cl)C3(Cl)C1(Cl)C5(Cl)C24Cl (stereo not drawn) | – | inactive
17 | COP(=S)(OC)Oc1ccc(Sc2ccc(OP(=S)(OC)OC)cc2)cc1 | 2.89 µM (active) | –
18 | CC(C)c1cccc(C(C)C)c1O | 44.1 µM (active) | –
